ATXN viability = Viability Counterscreen for Primary qHTS for Inhibitors of ATXN expression; Potency, µM (titrated, usually from 56.7 µM), actives largely listed as cytotoxic; AID 651635, 2014; 0.49% of 400,000 active; S2 cells (HEK-293 line with an ATXN2-luciferase reporter) viability, CellTiter-Fluor protease fluorescence, 24 h; note: nearly all actives have a fitted effect of over 40% in size
Nrf2 block = Nrf2 qHTS screen for inhibitors; A549 ARE-Fluc reporter, luciferase luminescence, 18-24 h; Potency, µM (top dose mostly 46 µM), inactives show at the highest dose activity change, negative = inhibition, most hits filed as inhibitors; 2.1% of 360,000 active; AID 504444, 2011; note: % is set by controls: 0 for no effect and ±100 for the full control effect; nearly all actives have a fitted effect of over 60% in size
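A549 ARE_Fluc cells, 5000/well, 5% FBS OPTI-MEM; compounds in dose-response, 18-24 h at 37 °C/5% CO2; CellTiter-Fluor viability read (Ex 405/Em 525), then BugLite luciferase luminescence = Nrf2 activity.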
HepG2 tox = qHTS for Inhibitors of TGF-b: Cytotox Counterscreen | HepG2 CAGA-GFP viability, ATP luminescence, 18 h | 0.76% of 410,000 active | AID 588856, 2011 | Potency, µM (doses to about 46.1 µM), without a hit: at the highest dose activity change, negative = cytotoxicity, usual class: cytotoxic
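HepG2 CAGA-GFP cells (1000/well, DMEM with 1% FBS) received compound, then TGF-beta at 500 pg/mL final, and were incubated 18 hours at 37 degrees C. Viability was read by CellTiter-Glo luminescence. Media-only wells were set as complete cell-killing and DMSO as no toxicity.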
ATXN2 expr inh = Primary qHTS for Inhibitors of ATXN expression; HEK-293 ATXN2-luciferase reporter, luminescence, 24 h; Potency, µM (titrated, usually from 57 µM), for the others: at the top dose activity change, negative = inhibition, actives largely listed as inhibitors; 0.72% of 360,000 active; AID 1745845, 2022; note: % is set by controls: 0 for no effect and ±100 for the full control effect; nearly all actives have a fitted effect of over 55% in size
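ATXN2-luciferase reporter cells (luciferase flanked by upstream and downstream ATXN2 gene portions) were treated 24 h at 37 °C with compounds at up to 57 uM. SteadyGlo luminescence gave expression; GF-AFC fluorescence gave viability.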
A549 viability = Nrf2 qHTS screen for inhibitors: counterscreen for cytotoxicity. A549 ARE-Fluc cells, CellTiter-Fluor viability, 18-24 h. Potency, µM (titrated, usually from 46 µM), for the others: at the highest dose activity change, negative = cytotoxicity, most hits filed as inhibitors. 0.16% of 390,000 active; note: % is set by controls: 0 for no effect and ±100 for the full control effect
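A549 ARE_Fluc cells in 5% FBS OPTI-MEM were exposed to compounds in concentration-response for 18-24 h at 37 deg C. Viability was read by CellTiter-Fluor fluorescence (Ex 405/Em 525) after 30 min, before the luciferase read.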
TGFb inhibitor = qHTS for Inhibitors of TGF-b | 1.2% of 410,000 active | AID 588855, 2011 | Potency, µM (doses to about 46.1 µM), without a hit: top-dose activity, negative = inhibition, hits mostly inhibitors | HepG2 CAGA-GFP TGF-b/SMAD3 reporter, GFP fluorescence, 18 h; TGF-beta stimulated, 500 pg/mL final; note: % is set by controls: 0 for no effect and ±100 for the full control effect; nearly all actives have a fitted effect of over 65% in size
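Cell-based qHTS in HEPG2 carrying a CAGA-GFP Smad reporter; compounds added before 500 pg/mL final TGF-beta, 18 h incubation at 37 degrees C, GFP fluorescence quantified per cell by imaging cytometry.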
An asterisk follows results filed as active; i = inactive; ? = inconclusive; . = no result shown; ! = not confirmed by another sample. Hits are enriched below; roughly 3.8% of the tested compounds scored in any of these assays. Calls come from the whole dose curve; as a rule, active = well fitted curve in the direction sought with a large enough effect; inconclusive = small, poorly fitted or top-dose-only effect, or another doubt; inactive = no such curve, though single readings can be large; an effect the other way counts as inactive or inconclusive. Potency is the fitted concentration of half-maximal effect.

SMILES | ATXN viability | Nrf2 block | HepG2 tox | ATXN2 expr inh | A549 viability | TGFb inhibitor
Cn1ccc2cc(S(=O)(=O)N3CCC(C(=O)NCCc4ccccc4)CC3)ccc21 | i | . | 0% | 3% | 0% | -9%
COc1cc(C(=O)Nc2nc3ccc(C)cc3s2)ccc1OCc1c(C)noc1C | ? | 2% | -37% | -19% | -6% | -20%
Brc1ccc2c(c1)-c1ccccc1C1=NCCN12 | ? | . | -2% | . | . | 16µM*
CCN1/C(=C/C(C)=O)Sc2ccc(OC)cc21 | i | 2% | -14% | -15% | -2% | 5%
O=[N+]([O-])c1ccc(Sc2cccc[n+]2[O-])c2nonc12 | . | ? | -115% | 5.3µM* | 18µM* | 1.3µM*
Oc1cccc2ccc(/C=C/c3cccs3)nc12 | i | . | -22% | 0% | 0% | ?
CC(C)C[C@@H](CN1CCCC1CN1C(=S)NC[C@@H]1Cc1ccccc1)N1C[C@H](Cc2ccc(O)cc2)N(CC2CCCCC2)C1=S (some centres undefined) | ? | . | . | -37% | . | .
CSc1ccccc1OCc1cc(C(=O)N2CCc3c(Cl)cccc3C2)no1 | i | 9.2µM* | -34% | 0% | 3% | ?
CCCOC(=O)c1c(NC(=O)C(C)Sc2nc(-c3ccccc3)cc(C(F)(F)F)n2)sc(C(=O)N(C)C)c1C (centres undefined) | i | 21µM* | -16% | ? | -22% | ?
Cc1cccc(CSC(Nc2ccc(F)cc2)=C(C#N)C#N)c1 | i | 18µM* | -28% | ? | -27% | 5µM*
COc1ccc(-c2csc(N3CCN(c4cc(C)nc5ccccc45)CC3)n2)cc1OC | 10µM* | 13µM* | 11µM* | ? | 21µM* | ?
CCCc1c(C(=O)Nc2cc(C(C)(C)C)on2)cnn1-c1ccccc1 | i | 6.5µM* | -8% | . | 0% | -8%
O=C(c1cccc(Cl)c1)C1CCCN(C(=O)c2ccoc2)C1 (centres undefined) | i | 1% | -53% | -2% | 2% | -6%
Cc1cc(OCC(=O)Nc2cccc(S(=O)(=O)N3CCCC3)c2)ccc1Cl | i | 16µM* | -31% | 0% | -16% | -4%
O=C(Nc1nc(-c2ccc(Cl)cc2)cs1)NC1CCCCC1 | i | ? | -35% | -10% | -12% | 11µM*
CC(C)Oc1cc(NC(=O)CS(=O)CC(=O)Nc2cccc(C(F)(F)F)c2)c(Cl)cc1Cl (centres undefined) | i | ? | -114% | -22% | ? | 11µM*
COC(=O)c1cc(NC(=O)Cc2ccc(OC)c(OC)c2)cc(C(=O)OC)c1 | i | -1% | -14% | -4% | -1% | 2%
CCCN(CC(=O)Nc1ccccc1OC)C(=O)c1ccc2[nH]c3c(c2c1)CC(C)CC3 (centres undefined) | ? | 23µM* | -25% | ? | ? | ?
COc1cc(OC)c(NC(=O)Nc2cccc(OCc3cc(=O)n4ccccc4n3)c2)cc1Cl | . | . | -17% | . | -14% | -29%
COc1ccc(N2CCN(C(=O)COC(=O)c3cccc(S(=O)(=O)Nc4cccc(C)c4)c3)CC2)cc1 | i | 26µM* | -20% | ? | -5% | ?
C=C1C(=O)[C@]23C[C@H]1CC[C@H]2[C@]1(C)[C@@H](OC(C)=O)CC[C@@](C)(C(=O)OC)[C@H]1C[C@@H]3OC(C)=O | 32µM* | . | 5.6µM* | ? | . | ?
CN(C(=S)NC(=O)CCCOc1ccc(Cl)cc1Cl)c1ccccc1 | i | 11% | -16% | -11% | 22% | -25%
COc1cccc(Cn2nc(SC)c(S(=O)(=O)c3ccccc3)c2N(C(C)=O)C(C)=O)c1 | ? | -15% | -34% | -30% | -5% | ?
COc1ccccc1/C=C/c1cnccn1 | . | . | 5% | . | . | -14%
COc1ccc(Cl)cc1NC(=O)CN1CCC(n2nnc3cc(C)ccc32)CC1 | ? | ? | -21% | -17% | -16% | -11%
SMILES | ATXN viability | Nrf2 block | HepG2 tox | ATXN2 expr inh | A549 viability | TGFb inhibitor
C/C(=C(/OCCOc1ccc(Cl)cc1)c1ccc(Cl)cc1Cl)n1ccnc1 | i | . | . | -27% | . | .
COc1cc(NC(=O)Cn2nc(-c3ccc(F)cc3)ccc2=O)ccc1-n1cnnn1 | ? | 26µM* | -11% | . | ? | 14%
CCCCCCSc1cc(-c2nc3ccc(C)cn3c2NCc2ccccc2)ccc1OC | 20µM* | -19% | -16% | -19% | -22% | ?
CCc1ccc(NC(=O)CSc2nc3ncccc3[nH]2)cc1 | . | ? | -28% | . | -1% | -26%
O=C(O)c1cc(N2C(=O)C3CC=CCC3C2=O)ccc1NCc1cccnc1 (centres undefined) | i | 17% | -19% | -2% | -1% | 10%
CNc1cccc(S(=O)(=O)N2CCN(S(=O)(=O)c3ccc4c(c3)OCCO4)CC2)c1 | . | -2% | . | . | 6% | .
Cc1cc(NC(=O)c2ccccc2NS(=O)(=O)c2c(C)c(C)cc(C)c2C)no1 | i | ? | -21% | -2% | -1% | ?
Cc1cc(C(=O)Cn2nnc(-c3ccc(Cl)cc3)n2)c(C)n1CC1CCCO1 (centres undefined) | i | 13µM* | -1% | -4% | -9% | ?
COc1ccc(OC)c(CC(=O)Nc2ccc3c(c2)c(=O)n(C)n3Cc2cccc(C(F)(F)F)c2)c1 | i | . | -27% | 0% | . | -11%
O=S1(=O)CCOC[C@H](CC2CCCCC2)N1Cc1cccc(Cl)c1 | i | -25% | -5% | -27% | -2% | 16µM*
CCCN(CCC)C(=O)CC(c1ccccc1)c1ccc(C)cc1O (centres undefined) | i | -19% | -25% | -4% | -3% | ?
COc1ccc(OC)c(NC(=O)NCCc2c[nH]c3ccccc23)c1 | i | -31% | -1% | 0% | -4% | 4%
O=C(/C=C/c1c(F)cccc1Cl)c1ccc(F)cc1 | i | 22% | 16µM* | -13% | 3% | ?

Screens as filed in PubChem BioAssay.
